# Measurements taken from the supplement of paper PMC7801607.
# Tested on: Plasmodium berghei ANKA liver stage in HepG2-A16-CD81
# Assay: % inhibition of liver stage parasite viability (luciferase); higher = more inhibition
# Conditions: 5 µM; 48 h
# Protocol: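 Single-concentration screen of the MMV Pandemic Response Box. P. falciparum NF54 asexual blood stages: pLDH assay, 72 h at 37 °C, 2 and 20 µM, n=2. Stage IV/V gametocytes (NF54): luciferase reporter (NF54-Pfs16-GFP-Luc, 48 h), ATP bioluminescence (24 h) and PrestoBlue (48 h) at 1 and 5 µM, n=1. P. berghei liver stage (luciferase in HepG2-A16-CD81, 48 h post infection) at 5 µM, n=4. All normalised to DMSO and kill controls as % inhibition.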
row,Compound,% inhibition of liver stage parasite viability [%]
1,CCC(C)(C)c1ccc(CC(C)CN2C[C@@H](C)O[C@@H](C)C2)cc1 (stereo not given in full),40.5
2,Cc1ccc(NC(=O)c2ccc(CN3CCN(C)CC3)cc2)cc1Nc1nccc(-c2cccnc2)n1,8.45
3,O=C(NNC(=S)Nc1ccc(Cl)cc1)c1ccncc1,5.18
4,Cc1cccc(C)c1C(=O)Nc1nc(-c2ccccn2)cc2ccccc12,73.3
5,CCCNc1ccc(S(=O)(=O)Nc2cc(C)on2)cc1,32.4
6,CC(C)Oc1ccc(-n2cnc3cc(/C=C\c4ccc(C(C)(C)O)cc4)ccc32)cc1,20.4
7,CCc1cc(O)c(Oc2cccnc2N)cc1F,18.6
8,Nc1ccc2oc(=O)ccc2c1I,6.97
9,Cc1cc(NS(=O)(=O)c2ccc(-c3ccc(F)cc3F)cc2)no1,43.5
10,CCc1cc(O)c(Oc2ccc(C(N)=O)cc2F)cc1F,8.75
11,COc1ccccc1NC(=O)c1ccccc1Sc1ccc([N+](=O)[O-])cc1,27
12,COc1cc(NCc2ccc3nc(N)nc(N)c3c2C)cc(OC)c1OC,69.1
13,Nc1cnn(C2OC(CO)C(O)C2O)c(=O)n1 (stereo not given),-44.9
14,CCc1cc(CCCOc2c(C)cc(-c3noc(C(F)(F)F)n3)cc2C)on1,28.7
15,COc1cc2c(O)c3c(c(-c4ccc5c(c4)OCO5)c2cc1OC)C(=O)OC3,58.4
16,C[C@H](c1cccc2ccccc12)N(C)Cc1ccccc1,19.1
17,COc1ccc2cc3[n+](cc2c1OCCN(CCn1cncn1)Cc1ccc(F)cc1F)CCc1cc2c(cc1-3)OCO2,2.84
18,Cc1ccc(NC(=O)c2cc(Cl)ccc2O)cc1,78.5
19,N#C/C(=C1/SC[C@H](c2ccc(Cl)cc2Cl)S1)n1ccnc1,24
20,Nc1nc(O)ncc1F,7.9

row,Compound,% inhibition of liver stage parasite viability [%]
1,COC(=O)Nc1nc2cc(Sc3ccccc3)ccc2[nH]1,-25.4
2,NC(=O)c1cnccn1,14.3
3,Clc1cc(Cl)c2c(c1)CCc1ccccc1C2n1ccnc1 (stereo not given),53.2
4,CC(C)c1cc2c(cc1S(=O)(=O)O)[C@@]1(C)CCC[C@@](C)(C(=O)O)[C@@H]1CC2,38.5
5,OC(Cn1cncn1)(Cn1cncn1)c1ccc(F)cc1F,19.2
6,OB1OCc2cc(Cl)ccc21,23.6
7,CCC(C)NCC(O)Cn1c2ccc(Cl)cc2c2cc(Cl)ccc21 (stereo not given),-2.71
8,Nc1nc(-c2ccccc2)nc2c1ncn2[C@@H]1O[C@H](COS(=O)(=O)NC(=O)c2ccccc2O)[C@@H](O)[C@H]1O,2.37
9,CC[C@@]1(O)C(=O)OCc2c1cc1n(c2=O)Cc2cc3c([N+](=O)[O-])cccc3nc2-1,62.8
10,CCCCc1ccc(S(=O)(=O)Nc2cc(C)on2)cc1,40.7
11,Clc1cccc(-c2nnc(-c3ccccc3)o2)c1,-89.2
12,CC(=O)N1c2ccccc2NC2=C(C(=O)CC(C)(C)C2)C1c1ccc(OCc2ccccc2)cc1 (stereo not given),27.4
13,O=C(O)c1cc(-c2ccc(Br)cc2)nc2ccc(Cl)cc12,-34.6
14,COc1cc(NS(=O)(=O)c2ccc(C)cc2)c2ncccc2c1,48.9
15,CC1(C)Cc2c(C#N)c(SCCc3ccccc3)nc(N3CCOCC3)c2CO1,18.8
16,CC(C)(C)OC(=O)NCc1ccc(C(=O)N[C@H]2CCOC2=O)cc1,39.8
17,CC(C)Nc1ncnc2c1cnn2-c1ccc(Cl)cc1,43.2
18,CCCCCCCc1[nH]c2ccccc2c(=O)c1O,72.5
19,CCOC(=O)/C=C/[C@H](C[C@@H]1CCNC1=O)NC(=O)[C@@H](CC(=O)[C@@H](NC(=O)c1cc(C)on1)C(C)C)Cc1ccc(F)cc1,-3.33
20,NS(=O)(=O)c1ccc(NC(=O)NC(c2ccccc2)c2ccccc2)cc1,19.3
